ssDAF12 agonist – activates DAF-12 receptor from parasite S. stercoralis; AID 652126; activation, % at 6.8 µM; HEK293 ssDAF-12/GRIP1 lit1-tk-luc reporter, luminescence; % of 3 µM dafachronic acid response; hit rate 1% among 370,000;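 active = activation above the mean over all tested compounds plus 3 SD, cut at about 0.9% in these data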;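 note: 0% = DMSO-only wells and 100% = 3 µM delta7-dafachronic acid wells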
hcDAF12 agonist – activates DAF-12 receptor from parasite H. contortus. activation, % at 6.8 µM. hit rate 1.4% among 370,000. HEK293 hcDAF-12 lit1-tk-luc reporter, luminescence; 0% DMSO, 100% Δ7-dafachronic acid;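 active = activation above the mean of all tested compounds plus 3 SD, cut at about 5.5% in these data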;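 note: 100% = response to 3 µM Δ7-dafachronic acid high control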
NF-kB neuron act – compounds increasing NF-kB expression in human neuronal cells | fold change at 12.5 µM | NF-kB reporter expression; active compounds read high | hit rate 1.6% among 190,000 | AID 1239; in the data active = fold change above about 3.3
APP 5'UTR act – activates APP 5'UTR luciferase reporter. SH-SY5Y APP 5'UTR luciferase reporter, luminescence; zero percent = DMSO vehicle wells. hit rate 1% among 190,000. activation, % at 2 µM;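 active = activation above a set limit, based on mean plus 3 SD of controls, cut at about 140% in these data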
hgDAF12 agonist – agonists of H. glycines DAF-12 nuclear receptor | hit rate 1.8% among 370,000 | activation, % at 6.8 µM | HEK293 GAL4-hgDAF12 UAS-luciferase reporter, agonist luminescence; normalized to butyrate control;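 active = activation above a cutoff set at the mean of all screened compounds plus 3 SD, cut at about 10% in these data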;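 note: 0% = DMSO wells and 100% = sodium butyrate wells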
LXRb hcDAF ctr – activates human LXR-beta, counter-screen for hcDAF-12 agonists; shares compounds with hcDAF12 agonist; HEK293 Gal4-LXR tk-luc reporter, luminescence, 24 h; normalized: DMSO 0%, positive control 100%; activation, % at 6.8 µM; 3,400 tested, under 10 active; AID 743027;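 active = mean percent activation of the reporter above a cutoff set as the average over tested compounds plus their standard deviation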
Target sequence (P55055 whole entry, looked up, the tested form may be a part): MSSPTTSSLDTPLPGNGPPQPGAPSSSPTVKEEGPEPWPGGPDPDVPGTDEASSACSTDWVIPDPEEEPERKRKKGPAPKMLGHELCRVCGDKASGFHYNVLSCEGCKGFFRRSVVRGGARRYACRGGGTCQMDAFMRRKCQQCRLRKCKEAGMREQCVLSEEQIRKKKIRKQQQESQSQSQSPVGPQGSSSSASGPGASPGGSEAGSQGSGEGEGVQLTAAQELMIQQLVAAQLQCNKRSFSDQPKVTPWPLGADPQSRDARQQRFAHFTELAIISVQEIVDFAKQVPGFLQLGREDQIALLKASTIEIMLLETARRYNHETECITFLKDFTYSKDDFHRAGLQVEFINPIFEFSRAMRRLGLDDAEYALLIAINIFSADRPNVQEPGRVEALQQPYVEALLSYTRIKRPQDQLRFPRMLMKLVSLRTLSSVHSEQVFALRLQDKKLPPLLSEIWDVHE
hcDAF12 ag – confirmation of H. contortus DAF-12 agonists; shares compounds with hcDAF12 agonist; hit rate 61% among 3,400; activation, % at 6.8 µM; AID 743032; HEK293 hcDAF-12 lit1-tk-luc reporter, luminescence; % of Δ7-dafachronic acid response;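 active = mean activation across triplicate tests above the threshold derived from the earlier primary screen, cut at about 5.5% in these data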;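 note: 0% = DMSO only wells and 100% = 3 µM Δ7-dafachronic acid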
* hit, by the source's call; nt = not tested or not shown. A selection: hits, their analogues and other compounds. The true share with any hit is near 3.4%.

SMILES	ssDAF12 agonist	hcDAF12 agonist	NF-kB neuron act	APP 5'UTR act	hgDAF12 agonist	LXRb hcDAF ctr	hcDAF12 ag
COC(=O)c1ccccc1NC(=S)NC(=O)c1ccc(C)cc1	0	7.4*	1	16	10	0	4
COc1ccc(/C=C\c2nc(=O)c3ccccc3o2)cc1	0	7.2*	7.3*	127	19*	1	11*
C=CCN1C(=O)[C@H](CC(=O)NCc2ccc(C)o2)[C@@]2(C(=O)OCC)CCCC=C12	-1	1	nt	nt	1	nt	nt
C=CCSc1ncc(-c2ccccc2)cn1	-1	2	2.2	19	7	nt	nt
Cc1ccc(-c2nc(NCCCN(C)C)c3ccccc3n2)cc1	0	8.3*	nt	nt	11*	0	11*
O=C1C(=O)N(Cc2ccc(-c3ccccc3)cc2)c2ccc(OC(F)(F)F)cc21	-1	-2	nt	nt	-1	nt	nt
CCOC(=O)c1c(C)oc2c1c(CN1CCN(C(=O)OCC)CC1)c(O)c1ccccc12	1	8.6*	4.3*	157*	13*	0	5
Cc1cccc(N=c2c([N+](=O)[O-])nn(-c3ccc(Cl)cc3)n2O)c1	-2	0	1.5	21	2	nt	nt
C/C(=N\Nc1nc2ccccc2s1)c1cccs1	1.4*	18*	4.2*	177*	12*	2	23*
CCn1c(=NC(=O)c2ccco2)sc2cccc(F)c21	1	12*	1.7	36	13*	1	8.4*
CSc1nnc2sc3cc(C)ccc3n12	0	9.6*	nt	nt	7	0	5
Nc1nn2cc(-c3ccccc3)nc2c2ccccc12	6.0*	19*	0.97	198*	21*	2	21*
CC(C)(C)c1ccc(C(=O)NCC(=O)OCC(=O)N2CCN(S(=O)(=O)c3ccc(Cl)cc3)CC2)cc1	0	15*	nt	nt	3	0	3
O=C(CN1CCc2onc(-c3ccc(-n4cc(-c5ccccc5)nn4)cc3)c2C1=O)N1CCOCC1	-1	1	nt	nt	2	nt	nt
CC(=O)CC[C@H]1CC[C@]2(CCCN(C(=O)C3CCCC3)C2)O1	-1	4	nt	nt	2	nt	nt
C=CCn1c(SCC(=O)Nc2ccc(-c3nc4ccc(C)cc4s3)cc2)nnc1-c1ccncc1	-1	7.0*	1.5	160*	13*	0	2
COC(=O)C1CN(Cc2ccccc2)CCS(=O)(=O)N1Cc1ccc(F)cc1 (configuration not stated)	-2	-2	nt	nt	1	nt	nt
Cc1ccc(N/C=C/C(=O)c2cccs2)cc1	1.4*	10*	1.9	214*	22*	2	14*
C[C@H](O)[C@@H]1C(=O)N2CCc3c([nH]c4c(-c5ccc6c(c5)OCO6)cccc34)[C@@H]2C[C@@H]1N(C)C(=O)NC1CCCCC1	-1	-3	nt	nt	1	nt	nt
CC(OC(=O)c1ccc2c(c1)C(=O)N(Cc1ccncc1)C2=O)C(=O)Nc1cccc(Cl)c1Cl (configuration not stated)	-1	3	1.1	-4	-1	nt	nt
CC(C)NC(=O)NC1CCN(CC(=O)Nc2ccc3c(c2)OCCO3)CC1	-1	-3	nt	nt	-1	nt	nt
COc1ccc(CN2C(=O)CN(S(C)(=O)=O)CC2(C)c2nnnn2C2CCCCC2)cc1 (configuration not stated)	-1	0	nt	nt	0	nt	nt
COCCCN1C(=O)[C@H](CC(=O)NCc2cccc(C(F)(F)F)c2)[C@]2(C(=O)OC)CCCCC=C12	-1	-2	nt	nt	0	nt	nt
Cc1cnc(NC(=O)CSc2ccc(Cl)cc2)s1	-1	-4	1.2	13	1	nt	nt
COC(=O)C1CCN(c2nc3ccccc3nc2C(C#N)C(=O)NCCc2ccccc2)CC1 (configuration not stated)	0	8.2*	0.82	6	-1	0	4
CCOc1ccc(NC(=O)N(C2CCCCC2)C(C)c2cccnc2)cc1 (configuration not stated)	-2	-3	1.1	-5	-1	nt	nt
COc1ccc(-c2nnc3c4ccccc4c(C)nn23)cc1	1	6.7*	1.4	35	7	0	5.7*
Cc1ccc(NC(=O)n2ncc3c(C)cccc32)cc1F	1.1*	11*	nt	nt	9	1	9.0*
c1ccc(-c2nc3c4ccccc4ccn3c2CN2CCOCC2)cc1	1	8.3*	nt	nt	10	0	6.7*
Cc1ccc2cn[nH]c2c1[N+](=O)[O-]	0	5.6*	1.6	-1	1	nt	nt
